Bioassay records: PubChem, National Center for Advancing Translational Sciences (NCATS)
Hits are enriched below; roughly 3.8% of the tested compounds scored in any of these assays.
PLK1 PBD inh: blocks phosphopeptide binding to human PLK1 polo-box domain; 360,000 compounds, 2.8% hits; Potency, µM, without a hit: max response, negative = inhibition, actives largely listed as inhibitors; P53350; Plk1 PBD binding of FITC phosphopeptide, fluorescence polarization; further: potency means the concentration at half of the fitted maximal effect; series mostly up to about 57 µM; on the % scale 0 is the no-effect control and ±100 the full control effect; nearly all actives have a fitted effect of over 65% in size
MBNL1-CUG inh: blocks human MBNL1 binding to CUG repeat RNA; Q9NR56; Potency, µM (doses to about 57.5 µM), without a hit: at the highest dose activity change, negative = inhibition, actives largely listed as inhibitors; AID 2675; 280,000 compounds, 0.036% hits; TR-FRET MBNL1-His/biotin-(CUG)12 binding, 665/545 ratio; active means well fitted inhibition curve with a large enough effect in the signal ratio, with a control signal flat, not every such curve was filed as active; inconclusive means small, poorly fitted or top-dose-only effect, or effect the other way, or a change in a side signal; inactive means no such curve, though single readings can be large or run the other way; the % refers to the signal ratio; further: potency means the concentration at half of the fitted maximal effect; on the % scale 0 is the no-effect control and ±100 the full control effect
Target sequence (Q9NR56 whole entry, looked up): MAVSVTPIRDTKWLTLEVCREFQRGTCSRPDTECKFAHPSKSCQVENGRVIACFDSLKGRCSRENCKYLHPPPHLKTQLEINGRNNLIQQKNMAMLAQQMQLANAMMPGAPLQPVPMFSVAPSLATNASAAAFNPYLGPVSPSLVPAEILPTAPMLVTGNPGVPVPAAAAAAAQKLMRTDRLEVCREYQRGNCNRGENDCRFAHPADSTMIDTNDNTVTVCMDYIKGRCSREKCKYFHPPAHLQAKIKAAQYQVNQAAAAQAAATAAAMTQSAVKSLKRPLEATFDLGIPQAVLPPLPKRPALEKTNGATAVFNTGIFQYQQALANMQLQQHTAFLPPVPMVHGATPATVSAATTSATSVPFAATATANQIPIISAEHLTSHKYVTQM
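Compound titration spanned 92 nM–58 uM against the MBNL1-His/biotin-(CUG)12 complex. After 60 min at room temperature with 5 nM streptavidin-XL665 and 0.055 ng/ul terbium anti-His, ratiometric 665/545 nm emission (Ex 340 nm) normalized to controls.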
KCNH2 3.1 inh: blocks the human KCNH2 3.1 channel isoform | U2OS KCNH2 3.1, thallium flux FluxOr; active compounds read low | activity change, % (tested at about 1.8 µM) | 340,000 compounds, 0.95% hits | AID 720553;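 active means maximum activity change below -70%; inconclusive means maximum activity change from -70% to -50%; inactive means maximum activity change above -50%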;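 further: thallium influx rate constant from kinetic fluorescence after stimulation buffer; on the % scale 0 is the no-effect control and ±100 the full control effect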
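Virally transduced U2OS (3.1 isoform, 4 h infection in dark at RT) → overnight 37 C → FluxOr + Red40 in HBSS/HEPES, 45 min → stimulation buffer, 2 min kinetic read → rate constant vs DMSO controls.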
KCNH2 WT inh: blocks the wildtype human KCNH2 potassium channel; activity change, % at 1.84 µM; Q12809; 340,000 compounds, 0.37% hits; U2OS, BacMam KCNH2, thallium flux FluxOr; active compounds read low;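 active means maximum activity change below -70%; inconclusive means maximum activity change between -70% and -50%; inactive means maximum activity change above -50%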; further: on the % scale 0 is the no-effect control and ±100 the full control effect
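U2OS cells were transduced with wild-type KCNH2 virus (2.03 x 10^8 / mL) for 4 h at room temperature, then cultured overnight at 37 C. Thallium flux was read with FluxOr dye. Rate constants were normalized to DMSO controls.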
VDR inh: inhibitors of human vitamin D receptor | P11473 | VDR-SRC2-3 peptide fluorescence polarization, 2 h | Potency, µM, for inactives: max response, negative = inhibition, actives largely listed as inhibitors | 400,000 compounds, 0.93% hits; further: potency means the concentration at half of the fitted maximal effect; on the % scale 0 is the no-effect control and ±100 the full control effect
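Inhibition of the VDR/SRC2-3 peptide interaction is quantified by fluorescence polarization. Compounds (23 nl, pintool) incubate with the reagents for 2 hours at ambient room temperature.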
CBFb-RUNX1 inh: blocks binding between human CBF-beta and RUNX1; Potency, µM (titrated, usually from 59.8 µM), inactives show at the highest dose activity, negative = inhibition, hits mostly inhibitors; AID 1477; AlphaScreen CBFb-His/RUNX1-biotin binding, biochemical; 230,000 tested, under 10 active; further: % of control where 0% means no effect
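AlphaScreen proximity signal reports loss of binding between His-tagged CBF-beta and biotin-labelled RUNX1, each at 30 nM. Proteins are pre-associated for 20 minutes, compounds added for 15 minutes, then beads for 90 minutes, all at ambient temperature.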
An asterisk follows results filed as active; ? = inconclusive; nt = not tested or not shown; [ ] = remark or other dose. Unless noted, the call rests on the fitted dose curve; in most records, active means well fitted curve in the direction sought with a large enough effect; inconclusive means small, poorly fitted or top-dose-only effect, or another doubt; inactive means no such curve, though single readings can be large; an effect the other way counts as inactive or inconclusive.

SMILES	PLK1 PBD inh	MBNL1-CUG inh	KCNH2 3.1 inh	KCNH2 WT inh	VDR inh	CBFb-RUNX1 inh
C=CC(=O)OCC(CC)CCCC (stereo unspecified)	nt	nt	nt	nt	nt	18%[21.7 µM]
C[C@H]1CC[C@@]2(C)[C@@H](CC[C@@H]3[C@@H]2CC[C@]2(C)[C@@H](O)CC[C@@H]32)C1	27µM*	-7%	-6	-8	-14%	1%
CC[n+]1c(-c2ccccc2)c2cc(N)ccc2c2ccc(N)cc21	-12%	nt	-21	-3	6.3µM*	?
CC1=C(O)C(=O)[C@@H]2O[C@@H]2C1=O	nt	nt	nt	nt	?	5%
c1ccc2sc(C3(NCC4CC4)CCCCC3)cc2c1	nt	nt	nt	nt	7%	10%
O=[N+]([O-])/C=C/c1c(Cl)cccc1Cl	2.7µM*	nt	nt	13	20µM*	nt
O=C(c1ccc(CNS(=O)(=O)c2ccccc2)cc1)N1CCC2(CC1)OCCO2	21µM*	11%	1	0	-21%	0%
O=C1NC(=O)N(Cc2ccccc2)C(=O)/C1=C/C=C/c1ccco1	122%	5%	9	5	?	nt
CCc1nnc(NS(=O)(=O)c2ccc(N=Cc3c(O)n(-c4ccc(Cl)cc4)c(=O)[nH]c3=O)cc2)s1	27µM*	6%	4	-5	-9%	12%
COc1ccc(CC(C)NCCC(c2ccccc2)c2ccccc2)cc1 (stereo unspecified)	3%	-7%	-101*	-96*	-2%	nt
C[C@@H]1O[C@@H](O[C@H]2CC[C@@H](O[C@H]3[C@H](O)C[C@H](c4ccc5c(c4O)C(=O)C4=C(C5=O)[C@@]5(O)C(=O)C[C@](C)(O[C@H]6CC[C@H](O[C@H]7C=CC(=O)[C@H](C)O7)[C@H](C)O6)C[C@@]5(O)C=C4)O[C@@H]3C)O[C@H]2C)C=CC1=O	nt	nt	nt	nt	2µM*	-10%
NCCc1cc(O)c(O)cc1O	15µM*	nt	16	4	89µM*	nt
CN1C[C@@H](C(=O)N[C@@]2(C)O[C@]3(O)C4CCCN4C(=O)[C@@H](Cc4ccccc4)N3C2=O)C=C2c3cccc4[nH]cc(c34)C[C@@H]21 (stereo partly specified)	nt	nt	nt	nt	14µM*	?
CN(C)c1ccc(N(C)C)cc1	nt	nt	nt	nt	nt	-8%[21.7 µM]
CCOC(=O)c1c(NC(=O)c2c(N)n(CCCOC)c3nc4ccccc4nc23)sc2c1CCCC2	-7%	10%	-71*	4	-1%	-2%
CC[C@H](C)/C=C(C)/C=C/C1=CC2=C(Cl)C(=O)[C@](C)(OC(C)=O)C(=O)C2=CO1	1.1µM*	nt	-10	3	?	nt
O=C1NC(=O)N(Cc2ccc(F)cc2)C(=O)/C1=C\c1ccc(N2CCCC2)cc1	1.5µM*	nt	-3	-9	79µM*	-21%
Cn1cccc1/C=C1\C(=O)NC(=O)N(CCC2=CCCCC2)C1=O	-12%	-2%	-44	8	0%	?
O=c1[nH]c(O)c(/C=C2\C=Nc3ccc(OCc4ccccc4)cc32)c(=O)[nH]1	24µM*	4%	4	8	-29%	nt
CCn1c(O)c(C=Nc2ccc(N3CCOCC3)cc2)c(=O)n(CC)c1=S	21µM*	14%	-12	-6	-20%	9%
CCn1nc(-c2cccs2)nc2c(=O)n(C)c(=O)nc1-2	-14%	?	-8	3	-4%	?
CC1=C[C@H]2[C@]3(O)C(C=C(CO)C[C@]2(O)C1=O)[C@@H]1C(C)(C)[C@]1(O)[C@H](O)[C@H]3C (stereo partly specified)	nt	nt	nt	nt	4%	21%
CCCc1[nH][nH]c(=O)c1C(c1ccccc1)C(C#N)C#N (stereo unspecified)	12µM*	-7%	2	5	?	12%
CC(C)c1ccc(N2C(=O)NC(=O)/C(=C\C=C\c3ccco3)C2=O)cc1	?	-1%	-9	11	37%	-9%
O=c1[nH]c(=O)n(-c2cccc(F)c2)c(O)c1/C=C1\C=Nc2ccccc21	?	5%	2	-4	5%	nt
SMILES	PLK1 PBD inh	MBNL1-CUG inh	KCNH2 3.1 inh	KCNH2 WT inh	VDR inh	CBFb-RUNX1 inh
CCOC(=O)c1c(-n2c(C)cc(/C=C3/C(=O)NC(=O)N(CC)C3=O)c2C)sc2c1CCCC2	?	nt	6	-10	2%	nt
O=c1[nH]c(=O)n(-c2ccccc2)c(O)c1/C=C1/C(c2ccccc2)=Nc2ccccc21	11µM*	nt	14	-3	?	13%
COC(=O)[C@@H]1C[C@H]2CC[C@H](O)C[C@H]2N1CC1CC1	nt	nt	nt	nt	nt	10%
O=C(c1ccccc1)c1cn(CC(=O)N2CCCC2)c2ccccc12	-3%	6%	24	4	14%	1%
c1ccc(N2CCCC3(CCNCC3)C2)nc1	nt	nt	nt	nt	50µM*	nt
COc1ccc2c(c1)CC1(CN2C)C(=O)NC(=O)N(CCc2ccccc2)C1=O (stereo unspecified)	-21%	-4%	-95*	1	?	-14%
O=C(O)c1ccc(-n2c(O)c(/C=C3\C=Nc4ccccc43)c(=O)[nH]c2=O)cc1	9.5µM*	11%	9	-1	-16%	nt
CCOC(=O)c1ncc2[nH]c3ccc(OCc4ccccc4)cc3c2c1COC	nt	nt	nt	nt	-1%	?
CCCCCC(O)C1C(=O)OC(C)C(O)\C=C/C=C\C=C/C=C\C=C(\C)C(O)C(O)C(O)CC(O)CC(O)CC(O)CC(O)CC1O (stereo unspecified)	nt	nt	nt	nt	2%	nt
Oc1c(Cl)c(Cl)c(Cl)c(Cl)c1Cl	27µM*	nt	-4	-2	89µM*	10%[21.7 µM]
On1ccccc1=S	?	nt	2	-12	22µM*	nt
CCN(C(=O)Oc1ccccc1)c1ccc(C(O)(C(=O)OC)C(F)(F)F)cc1 (stereo unspecified)	3%	10%	4	-7	3%	4%
Nc1ncnc2c1ncn2[C@@H]1O[C@H](COP(=O)(O)OP(=O)(O)OP(=O)(O)O)[C@H]2OC3(O[C@H]21)C([N+](=O)[O-])=CC(=[N+]([O-])[O-])C=C3[N+](=O)[O-] (stereo partly specified)	nt	nt	nt	nt	?	-9%
CCCN1CCc2cc(O)cc3c2C1Cc1ccc(O)c(O)c1-3 (stereo unspecified)	nt	nt	nt	nt	25µM*	?
N#CC(C#N)=Cc1ccc(O)cc1	nt	nt	nt	nt	50µM*	6%
O=C(CSc1nc(-c2ccc(Cl)cc2)[nH]c(=O)n1)Nc1cccc(Cl)c1	24µM*	-5%	3	-12	-17%	9%
O=C(c1cc(F)ccc1F)C1CCCN(CCCc2ccccc2)C1 (stereo unspecified)	6%	0%	-101*	4	-1%	9%
OC[C@@H]1CCCN2CCCC[C@@H]12	nt	nt	nt	nt	nt	10%[21.7 µM]
CN(C)C1CSSSC1	nt	nt	nt	nt	7%	-1%
